Drawing on PubChem BioAssay AID686915 (National Center for Advancing Translational Sciences (NCATS), 2013), this text covers Potency for 12 compounds.

“And” between values parts separate entries of the source, which are not always exact repeats. Identical values can stand only once. Results filed as inconclusive are left out. Where a call stands in place of a potency, no number is given. The source made the active and inactive calls. The call rests on the fitted dose curve; in most records, active means well fitted inhibition curve with a large enough effect; inconclusive means small, poorly fitted or top-dose-only effect; inactive means no such curve, though single readings can be large or run the other way.

This assay is described as follows: qHTS screen for inhibitors of ELG1-dependent DNA repair in human embryonic kidney (HEK293T) cells expressing luciferase-tagged ELG1: MMS Stimulated Assay for probe SAR. To be noted: HEK293T ELG1-luciferase reporter, 16 h; series mostly up to 46.1 µM. The source says:
Cancer cells divide rapidly compared to normal cells in the body. During cell division, cancer cells need to duplicate their genome by DNA replication. The failure of genome duplication leads to cancer cells' death. Therefore, inhibitors of DNA replication could specifically kill cancer cells. Based on this concept, many chemotherapeutic agents were developed and have been used to treat cancer patients. However, there are a limited number of agents available in the clinical setting, and some of those that do exist have low efficacy and severe side effects. Therefore, if we can find the compounds that effectively block DNA replication either by directly damaging DNA or by inhibiting other cellular mechanisms, the options for cancer treatment will be broadened. With this in mind, we developed a quantitative high-throughput ELG1-luciferase reporter gene assay. Small molecules that specifically block ELG1 function in response to DNA damage can be identified by monitoring the suppression of luciferase activity. Since ELG1 defines a pathway for repairing DNA damage, agents blocking ELG1 function can be used to sensitize cancer cells to chemotherapeutic agents whose mechanism of action involves the induction of DNA damage. NIH Molecular Libraries Probe Production Network [MLPCN] NIH Chemical Genomics Center [NCGC] MLPCN Grant: R03 MH092164 Assay Provider: Kyungjae Myung, NHGRI, NIH
ELG1-luc HEK293T cells will be seeded in 1536-well plates at a density of 2,000 cells / well. Approximately 5 hours after plating, compounds will be added to the plate by pin tool transfer and MMS will be added by FRD dispenser (final concentration of MMS = 10 µM). 16 hours following the addition of the compounds, luciferase activity will be measured using Amplight reagent.
Background: Quantitative high-throughput screening tests each substance at several concentrations.
For the compound `Fc1cc(Nc2nc(-c3ccncc3)nc3ccccc23)ccc1-c1cccc(C(F)(F)F)c1`, the Potency is 18.7 µM (active).

On to `COc1cc(Nc2nc(-c3ccncc3)nc3ccccc23)ccc1F`, for which the Potency was 23.5 µM (active) and 20.9 µM (active).

On to `c1ccc2c(Nc3ccn[nH]3)nc(-c3ccncc3)nc2c1`, for which the Potency was 4.69 µM (active).

On to `Fc1cc(Nc2nc(-c3ccncc3)nc3ccccc23)ccc1N1CCNCC1`, for which the Potency result was “inactive”.

In the case of `CN1CCN(c2cc(-c3nc(Nc4ccc(F)c(F)c4)c4ccccc4n3)ccn2)CC1`, the Potency was 23.5 µM (active).

For `Fc1cc(Nc2nc(-c3ccncc3)nc3ccccc23)ccc1-c1cc(F)c(F)c(F)c1`, the Potency result was “inactive”.

For `COc1cc(-c2nc(Nc3ccc(F)c(F)c3)c3ccccc3n2)c(F)cn1`, the Potency was 8.33 µM (active).

Regarding `O=[N+]([O-])c1ccc(-c2nc(Nc3ccc(F)c(F)c3)c3ccccc3n2)cc1`, the Potency entry was “inactive”.

As to `Fc1ccc(Nc2nc(-c3ccnc(N4CCCCC4)c3)nc3ccccc23)cc1F`, the Potency entry is “inactive”.

Regarding `COc1cc(-c2nc(Nc3ccc(F)c(F)c3)c3ccccc3n2)ccn1`, the Potency result was “inactive”.

For the compound `CN1CCN(c2ccc(Nc3nc(-c4ccncc4)nc4ccccc34)cc2F)CC1`, the Potency result was “inactive”.

As to `Fc1cc(Nc2nc(-c3ccncc3)nc3ccccc23)ccc1N1CCCCC1`, the Potency was 18.7 µM (active).
